RORg inh = qHTS for inhibitors of ROR gamma transcriptional activity. Potency, µM (top dose mostly 53.6 µM), without a hit: top-dose activity change, negative = inhibition, most hits filed as inhibitors. 310,000 compounds, 5.4% hits. Drosophila S2 Gal4-RORgamma UAS-luciferase reporter, 20 h; also: % is scaled to controls: 0 for no effect and ±100 for the full control effect; nearly all actives have a fitted effect of over 60% in size
Target sequence (P51450 whole entry, looked up, the tested form may be a part): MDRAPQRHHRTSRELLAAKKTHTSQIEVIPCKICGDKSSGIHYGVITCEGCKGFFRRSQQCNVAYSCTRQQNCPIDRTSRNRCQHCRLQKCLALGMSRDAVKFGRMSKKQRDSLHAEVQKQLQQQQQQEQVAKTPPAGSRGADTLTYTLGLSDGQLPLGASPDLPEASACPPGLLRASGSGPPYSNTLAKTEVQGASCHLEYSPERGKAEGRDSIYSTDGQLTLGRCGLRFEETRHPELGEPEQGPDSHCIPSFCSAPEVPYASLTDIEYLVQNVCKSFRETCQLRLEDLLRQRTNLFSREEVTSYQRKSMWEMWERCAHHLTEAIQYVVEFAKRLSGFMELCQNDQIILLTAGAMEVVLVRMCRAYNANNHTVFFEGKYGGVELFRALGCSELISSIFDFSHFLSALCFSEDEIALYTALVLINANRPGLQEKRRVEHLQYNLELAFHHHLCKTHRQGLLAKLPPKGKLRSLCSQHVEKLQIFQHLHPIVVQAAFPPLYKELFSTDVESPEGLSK
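In this cell-based reporter format, copper sulfate (700 uM final) drives Gal4–ROR gamma fusion expression from a metallothionein promoter in Drosophila Schneider cells; compounds preincubated 1 hr, reporter read after 20 hr at ambient temperature.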
ClpP mod = qHTS Assay for Activators of ClpP; ATP-dependent Clp protease proteolytic subunit (Bacillus subtilis (strain 168)), P80244; purified B. subtilis ClpP, FRET peptide cleavage, 20 min; Potency, µM (titrated, usually from 57.5 µM), for the others: top-dose activity change, negative = active; 340,000 compounds, 1.9% hits; AID 651965, 2013; active = well fitted falling curve with a large enough effect; inconclusive = small, poorly fitted or top-dose-only effect; inactive = no such curve, though single readings can be large or run the other way; also: the source files actives as falling curves though it sought activators and does not explain the sign; nearly all actives have a fitted effect of over 65% in size
Target sequence (P80244 whole entry, looked up): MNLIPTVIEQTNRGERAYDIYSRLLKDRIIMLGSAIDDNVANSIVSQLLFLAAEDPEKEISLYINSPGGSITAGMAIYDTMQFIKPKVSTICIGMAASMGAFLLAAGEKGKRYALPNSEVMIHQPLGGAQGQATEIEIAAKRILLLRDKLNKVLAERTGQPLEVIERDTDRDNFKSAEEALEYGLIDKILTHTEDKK
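Buffer: 100 mM Tris/HCl pH8, 100 mM KCl, 0.05% low protease BSA, 2.5% glycerol, 0.01% Tween-20. ClpP 10 microg/mL final; 20 min RT; delta FRET normalized to ADEP and DMSO controls.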
Gal4-VP16 FLuc = VP16 counterscreen qHTS for inhibitors of ROR gamma transcriptional activity. Drosophila S2 Gal4-VP16 UAS-luciferase, luminescence, 20 h. Potency, µM (titrated, usually from 53.6 µM), inactives show at the highest dose activity, negative = inhibition, hits mostly inhibitors. AID 2546, 2010. 310,000 compounds, 3.5% hits;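 also: Gal4-VP16 expression switched on by copper sulfate through the metallothionein promoter; % is scaled to controls: 0 for no effect and ±100 for the full control effect; nearly all actives have a fitted effect of over 50% in size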
Epigenetic derep = Quantitative High-Throughput Screen for Regulators of Epigenetic Control; murine LDR cells, GFP reporter derepression, 30 h; Potency, µM (titrated, usually from 53.9 µM), for the others: at the highest dose GFP activation, most hits filed as activators; 280,000 compounds, 0.2% hits; also: % of control where 0% means no effect; nearly all actives have a fitted effect of over 60% in size
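Reporter derepression read as number of fluorescent GFP-positive objects, 20-120 um in size, counted by laser-scanning cytometer. Mouse LDR line with an epigenetically silenced CMV-GFP locus; compound incubation 30 h, 37 C.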
PINK1 expr mod = A Quantitative High throughput Screen to Identify Chemical Modulators of PINK1 Expression. AID 624263, 2012. 410,000 compounds, 0.2% hits. Potency, µM (titrated, usually from 76.6 µM), inactives show at the top dose activation (PINK1 increase), hits mostly activators. PINK1 immunofluorescence, high-content cytometry, 24 h; active = well fitted activation curve with a large enough effect; inconclusive = small, poorly fitted or top-dose-only effect; cell line not stated here; also: % of control where 0% means no effect; nearly all actives have a fitted effect of over 65% in size
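Stable cell line, 250 cells/well, 12 h attachment; compounds pinned at 5 concentrations, 24 h; CCCP control. Fixed with nuclear dye, primary antibodies 12 h at 10 degrees C, secondary plus cell stain; laser-scanning cytometer read.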
Sfp inh = qHTS Assay for Inhibitors of Bacillus subtilis Sfp phosphopantetheinyl transferase (PPTase); Biochemical Sfp PPTase activity, qHTS; 4'-phosphopantetheinyl transferase ffp (Bacillus subtilis), Q9F4F7; Potency, µM, for the others: largest response in the series, negative = inhibition, hits mostly inhibitors; 310,000 compounds, 3.5% hits;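 also: the enzyme is Sfp with the accession as filed and its product quenches rhodamine fluorescence; 0% = enzyme reaction without inhibitor and -100% = no enzyme wells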
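Fluorescence-quenching assay with 15 nM Sfp, 5 uM rhodamine-CoA and 12.5 uM BHQ-2-labelled ybbR peptide in pH 7.6 Hepes/MgCl2 buffer. Enzyme was pre-incubated with compound for 15 min at room temperature. Rate was taken from the 30-min fluorescence change (525/598 nm).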
The depositor's hits bear a star; ? = inconclusive; . = not tested or not shown; [ ] = dose if it differs, or a comment. Rows were chosen to be rich in hits. Some 8.1% of all compounds tested hit in one or more screens of this group. Unless noted, calls follow the shape of the dose curve; as a rule, active = well fitted curve in the direction sought with a large enough effect; inconclusive = small, poorly fitted or top-dose-only effect, or another doubt; inactive = no such curve, though single readings can be large; an effect the other way counts as inactive or inconclusive. Potency is read from the fitted curve at half-maximal effect.

SMILES | RORg inh | ClpP mod | Gal4-VP16 FLuc | Epigenetic derep | PINK1 expr mod | Sfp inh
COc1ccc2c(c1)[nH]c1c(=O)n(Cc3ccccn3)cnc12 | 18.8% | -8.2% | 12.3% | -2.5% | 9.5% | 20.3%
COCCCNS(=O)(=O)c1cc(-c2onc(C)c2C)ccc1OC | . | -7.0% | . | -2.2% | 0.1% | .
COc1cc(C(=O)NNc2nc3cc4c(cc3s2)OCO4)cc(OC)c1OC | ? | -0.4% | 12.6µM* | 1.1% | 6.3% | 20µM*
Cc1cc(OCC(=O)Nc2ccncc2)ccc1[N+](=O)[O-] | 5.01µM* | . | ? | 1.1% | 1.7% | -6.7%
Cc1ccc(-n2c(CCC(=O)O)ccc2-c2cccs2)cc1Cl | . | -6.1% | . | 7.9% | 0.2% | .
Cc1sc2nc(CSc3nc4ccccc4s3)[nH]c(=O)c2c1C | 0.9% | . | ? | 5.3% | . | -0.4%
Cc1ccc(CNc2ccc3c(c2)OCO3)cc1 | -12.2% | -1.7% | -25.3% | 14.6% | ? | 56.2µM*
CN1CCc2[nH]c3ccc(Cl)cc3c2C1 | . | -5.5% | . | . | -1.0% | .
Cc1ccc(C)c(N2CCN(C(=O)C3CCN(S(=O)(=O)c4ccc5[nH]c(=O)oc5c4)CC3)CC2)c1 | . | -0.2% | . | 1.5% | -1.5% | .
Cc1ccc(Nc2nc(CSc3nnc(-c4cccnc4)n3-c3ccccc3F)cs2)cc1 | 3.98µM* | . | -9.5% | -2.5% | -0.2% | -29.8%
Cc1cc(=O)oc2cc(OCC3CC(c4ccccc4)=NO3)ccc12 (stereo unspecified) | 22.0% | 28.2µM* | 27.9% | -2.0% | 12.2%[38.3 µM] | 6.6%
CCCC(=O)Nc1cc(C)c(O)c(-c2nc3ncccc3o2)c1 | . | 0.2% | . | -1.1% | 0.7% | .
CC1(C(=O)Nc2ccc3c(c2)OCO3)CCN1Cc1cccc2c1OCO2 (stereo unspecified) | . | 0.0% | . | . | 1.5% | .
CC1(C)Cc2c(C#N)c(NCCO)nc(-c3ccco3)c2CO1 | -6.3% | . | 4.7% | -0.3% | 0.5% | 15.8µM*
COc1ccc(NC(=O)CCCN2C(=O)/C(=C\c3ccco3)SC2=S)cc1 | 11.2µM* | -2.3% | ? | 0.0% | 8.3% | ?
COc1ccc(NC(=O)c2c(NCc3ccc(C)o3)sc3c2CCCCC3)c(OC)c1 | . | 0.9% | . | 16.7% | -0.3% | .
CCCN(CCC)S(=O)(=O)c1ccc2c(c1)N(CC(=O)NCc1ccc(F)cc1Cl)C(=O)CS2 | . | 2.7% | . | 7.3% | 1.6% | .
CCc1ccccc1NC(=O)c1ccc2c(SCC(=O)O)c3c(nc2c1)CCC3 | . | -2.3% | . | -2.0% | 0.2% | .
Oc1ccc(Br)cc1-c1cc(-c2ccccc2)n[nH]1 | 1.26µM* | 0.8% | ? | 4.2% | 4.0% | -15.5%
O=C1/C(=N\S(=O)(=O)c2cccs2)C([n+]2ccccc2)=C([O-])c2ccccc21 | -0.3% | 0.4% | ? | 0.0% | -1.3% | 16.0%
CC(NC(=O)c1cc2sccc2n1Cc1ccc(F)cc1)c1ccccc1 (stereo unspecified) | . | -0.5% | . | 7.0% | 4.6% | .
Cc1ccc(N/N=C/c2c(C)c(C#N)c(=O)n(C)c2O)cc1C | 3.6% | . | -12.2% | -3.6% | 0.8% | 12.6µM*
Cc1ccc(C(=O)CSc2ccc(-c3cccnc3)nn2)cc1 | 112µM* | . | 2.51µM* | 3.5% | 2.0% | 5.7%
Cc1ccc(C(=O)NCCc2nnc3n2CCN(Cc2ccnc4ccccc24)CC3)c(C)c1 | . | . | . | . | -1.2% | .
C=C1CC(C(=O)N/N=C/c2ccc(O)cc2)C1 | 2.7% | 11.2µM* | 15.8% | -4.3% | 4.5% | 7.4%
SMILES | RORg inh | ClpP mod | Gal4-VP16 FLuc | Epigenetic derep | PINK1 expr mod | Sfp inh
CCC1CCCN1Cn1cnc2c([nH]c3ccc(C)cc32)c1=O (stereo unspecified) | -36.8% | 28.2µM* | -11.4% | -2.1% | -2.4% | 1.9%
Cc1cc(C)nc(-n2nc(C)c3c2NC(=O)CC3c2cc(F)ccc2F)n1 (stereo unspecified) | . | 1.9% | . | -3.2% | -0.7% | .
Cc1ccc2cc(C#N)c(N3CCCN(C(=O)C4CCCO4)CC3)nc2c1C (stereo unspecified) | -18.5% | ? | 5.3% | -2.9% | 0.8% | -10.6%
O=C(O)CCCC(=O)Nc1ccccc1SCCS(=O)(=O)c1ccc(Cl)cc1 | -1.0% | -0.1% | 0.6% | . | -0.3% | 56.2µM*
O=C(CCN1CCN(c2ccccc2)CC1)N/N=C/c1ccccc1OC(F)F | 11.2µM* | . | ? | -1.4% | 3.2% | 11.2%
COc1cc([N+](=O)[O-])ccc1NC(=O)N1CCC2(CC1)Nc1cc(F)ccc1-n1cccc12 | . | -2.6% | . | 10.0% | 2.2% | .
COc1ccccc1C(=O)N1CCOc2ccc(CN3CCN(Cc4ccccn4)CC3)cc2C1 | . | . | . | . | -0.7% | .
CCOc1ccc(C(C)NC(=S)NCc2ccc(Cl)cc2)cc1 (stereo unspecified) | 0.794µM* | 1.3% | 12.6µM* | 12.0% | 1.3% | 41.3%
O=C(CCN1C(=O)C2C3C=CC(C3)C2C1=O)N1CCN(c2ccccn2)CC1 (stereo unspecified) | -18.3% | 15.8µM* | -5.0% | -1.0% | 2.5%[38.3 µM] | 12.9%
O=C(c1ccccc1)c1ccc(Cn2cc(-c3ccccc3)nn2)cc1 | ? | 1.2% | 10µM* | . | 0.2% | -9.3%
CCC(C)CCCCC(=O)N[C@@H](CCN)C(=O)N[C@H](C(=O)N[C@@H](CCN)C(=O)N[C@H]1CCNC(=O)C([C@@H](C)O)NC(=O)[C@@H](CCN)NC(=O)[C@H](CCN)NC(=O)[C@H](CC(C)C)NC(=O)[C@@H](CC(C)C)NC(=O)[C@H](CCN)NC1=O)[C@@H](C)O (stereo partly specified) | -2.7% | . | 4.7% | -2.1% | . | ?
O=C(N/N=C/c1cn[nH]c1-c1ccc(F)cc1)c1ccncc1 | -12.6% | 0.1% | -8.7% | -1.3% | -0.7% | 17.7%
COc1cc([N+](=O)[O-])ccc1NC(=S)NNC(=O)c1ccc2c(c1)OCO2 | -30.0% | 0.7% | -19.3% | . | 2.8% | -14.7%
COc1ccc2nc(N/C(N)=N/C(=S)Nc3ccc(C)c(C)c3)nc(C)c2c1 | 0.794µM* | . | ? | 0.0% | . | 3.2%
Cn1c(/C(C#N)=C/C2CC=CCC2)nc2ccccc21 (stereo unspecified) | ? | -26.7% | ? | 0.0% | 1.2%[38.3 µM] | 15.7%
Cc1ccc(NC(=O)Nc2nnc(-c3ccncc3)s2)cc1C | 7.0% | -1.6% | 7.5% | 2.2% | 15.8µM* | 13.1%
O=C(NCc1ccccn1)c1cc2n(n1)C(C(F)(F)F)CC(c1ccco1)N2 (stereo unspecified) | 13.6% | -21.1% | -8.0% | 1.1% | -0.5% | 12.6µM*
CNc1ccc(/C=C2\C=Cc3ccccc32)cc1OC | . | -2.7% | . | . | 1.2% | .
CCc1ccccc1NC(=O)CC(c1ccc(F)cc1)N1Cc2ccccc2C1=O (stereo unspecified) | . | 2.5% | . | -0.3% | 2.0% | .
COC(=O)c1cccc(Nc2c(-c3ccc(O)c(OC)c3)nc3nc[nH]n23)c1 | . | 0.0% | . | 1.1% | 4.4% | .
CC(NC(=S)NCc1ccc(F)cc1)C12CC3CC(CC(C3)C1)C2 (stereo unspecified) | 1.78µM* | . | 5.01µM* | -0.5% | ? | 12.5%
COC(=O)Oc1ccc(/C=N/NC(=O)CSCc2ccccc2Br)cc1OC | ? | -0.1% | 12.6µM* | 0.7% | 0.8% | 8.0%
